From PubChem BioAssay
Sampled rows, rich in hits. Any-hit rate of the full collection: about 19%.
MCF10A rereplic: A quantitative high throughput screen for small molecules that induce DNA re-replication in MCF 10a normal breast cells; MCF 10A DNA re-replication, Hoechst nuclear intensity, 48 h; Potency, µM (top dose mostly 46.1 µM), for the others: at the highest dose activity, positive = re-replication, actives largely listed as activators; hit rate 2.9% among 350,000; further: potency means the concentration at half of the fitted maximal effect; % of control where 0% means no effect; nearly all actives have a fitted effect of over 50% in size
TDP1 cell noCPT: qHTS for Inhibitors of human tyrosyl-DNA phosphodiesterase 1 (TDP1): qHTS in cells in absence of CPT. DT40 Tdp1-/- hTDP1 cells, no CPT, ATP luminescence, 48 h. hit rate 15% among 420,000. Potency, µM (top dose mostly 46.2 µM), for the others: at the highest dose activity change, negative = growth inhibition, most hits filed as inhibitors; further: potency means the concentration at half of the fitted maximal effect; on the % scale 0 is the no-effect control and ±100 the full control effect; nearly all actives have a fitted effect of over 55% in size
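Cells were dispensed at 400 per well, compounds added by pin tool, plates incubated ≥48 hr at 37 °C, then CellTiter-Glo added for 30 min at room temperature before luminescence reading. Line: DT40 Tdp1-/- complemented with hTDP1; camptothecin omitted.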
TDP1 cell CPT: qHTS for Inhibitors of human tyrosyl-DNA phosphodiesterase 1 (TDP1): qHTS in cells in presence of CPT; chicken DT40 Tdp1-/-;hTDP1 cells + 20 nM CPT, ATP luminescence, 48 h; Potency, µM (titrated, usually from 46.2 µM), for the others: at the top dose activity change, negative = growth inhibition, hits mostly inhibitors; hit rate 12% among 420,000; AID 686979, 2013; further: potency means the concentration at half of the fitted maximal effect; on the % scale 0 is the no-effect control and ±100 the full control effect; nearly all actives have a fitted effect of over 55% in size
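Chicken DT40 Tdp1-/- cells complemented with human TDP1, 400 cells/well, exposed to compounds plus 20 nM camptothecin for at least 48 h at 37 C; viability read as ATP content by CellTiter-Glo luminescence.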
IL1B secr inh: qHTS for Inhibitors of Inflammasome Signaling: IL-1-beta AlphaLISA Primary Screen | hit rate 4.7% among 360,000 | AID 743279, 2014 | THP-1 LPS/ATP IL-1B secretion, AlphaLISA, 16 h; active compounds read low | activity change, % at 57.5 µM; in the data active means activity change below about -50%; inconclusive means mostly about -30% to -49%; further: on the % scale 0 is the no-effect control and ±100 the full control effect
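Secreted IL-1B measured by AlphaLISA bead assay after 16 h compound exposure of THP-1 cells; compounds (final up to 57.5 uM) added 1 h before LPS (250 ng/mL) and ATP (1.25 mM) stimulation; lower signal means less secretion.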
SW480 rerep: A quantitative high throughput screen for small molecules that induce DNA re-replication in SW480 colon adenocarcinoma cells. SW480 DNA re-replication, Hoechst DNA content imaging, 48 h. Potency, µM (highest dose often 46.1 µM), inactives show at the top dose re-replication activation, hits mostly activators. hit rate 1.8% among 340,000. AID 624297, 2012; further: potency means the concentration at half of the fitted maximal effect; % of control where 0% means no effect; nearly all actives have a fitted effect of over 55% in size
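Compounds, transferred as 23 nL by pin tool, were incubated with cells for 48 hr; DNA content per nucleus was then quantified by Hoechst staining and fluorescence plate imaging.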
Chronic BCR inh: qHTS Assay to Find Inhibitors of Chronic Active B-Cell Receptor Signaling | ABC-DLBCL IkBa-CBG/CBR reporter, luminescence ratio, 4 h | Potency, µM (doses to about 46.1 µM), inactives show top-dose activity change, negative = inhibition, hits mostly inhibitors | hit rate 0.05% among 340,000; active means well fitted inhibition curve with a large enough effect in the signal ratio, with a control signal flat, not every such curve was filed as active; inconclusive means small, poorly fitted or top-dose-only effect, or effect the other way, or a change in a side signal; the % refers to the signal ratio;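 further: potency means the concentration at half of the fitted maximal effect; plate controls were basal doxycycline-induced cells for no effect and cells given 10 µM MG132 for full effect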
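TMD8 human ABC-DLBCL cells with doxycycline-inducible IκBα–green luciferase fusion and unfused red luciferase, in 0.5% FBS medium; compounds up to 46 uM, 4 h at 37C. Green/red luminescence ratio, filter-overlap corrected, fitted to concentration-response curves.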
An asterisk follows results filed as active; ? = inconclusive; . = no result given; [ ] = another dose, or the depositor's remark. Unless noted, the call rests on the fitted dose curve; in most records, active means well fitted curve in the direction sought with a large enough effect; inconclusive means small, poorly fitted or top-dose-only effect, or another doubt; inactive means no such curve, though single readings can be large; an effect the other way counts as inactive or inconclusive.

SMILES	MCF10A rereplic	TDP1 cell noCPT	TDP1 cell CPT	IL1B secr inh	SW480 rerep	Chronic BCR inh
COCCNC(=S)N1CCN(Cc2ccc3c(c2)OCO3)CC1	3%	-3%	-11%	1	1%	0%
CCCCCN1CC(=O)N2Cc3[nH]c4ccccc4c3C[C@H]2C1=O	4%	-15%	-16%	-59*	-3%	-6%
CCOC(=O)/C=c1/s/c(=C/c2ccc3cc(OC)ccc3c2)c(=O)n1CC(=O)NCc1ccc2c(c1)OCO2	1.5µM*	9.2µM*	5.8µM*	20	?	.
COc1ccc(S(=O)(=O)N2CCOCC2)cc1NC(=O)Cc1ccc2c(c1)OCCO2	-6%	?	-13%	-14	-2%	6%
Nc1nccnc1C(=O)OCC(=O)NCCc1ccc(S(N)(=O)=O)cc1	0%	-15%	-3%	12	10%	2%
Cc1ccc(NC(=O)N2CCN(Cc3nc4ccc(C)cc4o3)CC2)c(Cl)c1	.	-2%	-3%	.	.	.
Cc1ccc(-n2cc(CN3CCC(O)(c4ccccn4)CC3)c(-c3ccc(F)cc3)n2)cc1	?	?	?	-103*	?	-12%
COc1cccc(C(=O)NCCCNC(=O)c2cccnc2)c1	4%	6%	0%	22	-1%	-27%
CCOC(=O)c1noc2nc(C)n(CC(=O)Nc3cc(Cl)ccc3OC)c(=O)c12	.	-16%	22%	.	.	.
Cc1ccc(NS(=O)(=O)c2csc(C(N)=O)c2)cc1C	?	21µM*	?	32	-1%	2%
CC1=Nc2ccc(C)cc2/C1=C/c1c(N)n2c(S(=O)(=O)C(C)C)nsc2nc1=O	?	?	?	-2	13%	?
CC(c1nc2ccccc2[nH]1)N(C(=O)Cc1csc2ccccc12)c1cccnc1 (centres undefined)	.	?	?	16	.	.
Cc1cc(C)cc(Oc2ccccc2/C=N\O)c1	3%	-11%	-8%	4	0%	?
COc1ccc(NC2CCCN(C(=O)C3(C)CCCCC3)C2)cc1OC (centres undefined)	1%	?	?	19	-2%	-4%
COc1ccc(N2CC(C(=O)N/N=C/c3c[nH]c4ccccc34)CC2=O)cc1 (centres undefined)	0%	-11%	14%	14	1%	1%
CCOc1ccc(S(=O)(=O)N(C(=O)c2ccncc2)c2ccc3oc(C)c(C(=O)OC)c3c2)cc1	.	0.92µM*	1µM*	.	.	.
CCOC(=O)c1cc(-c2ccccc2)n(CC(=O)Nc2ccc(OC)cc2OC)c1C	.	?	16µM*	.	.	?
Cc1cccc(-n2c(=O)cc(N3CCN(c4ccc(F)cc4)CC3)[nH]c2=O)c1	?	18µM*	?	14	-3%	5%
CCCCn1c(N)c(N(CC(C)C)C(=O)c2ccc(S(=O)(=O)N3CCC(C)CC3)cc2)c(=O)[nH]c1=O	0%	-1%	-10%	-15	4%	5%
O=C(c1cc(-c2cccc(Cl)c2)on1)N1CCCCC1	.	-14%	-20%	.	.	.
CCCCC(NC(C)=O)c1nc2ccccc2n1CCC (centres undefined)	1%	5.8µM*	?	16	-1%	?
O=C(O)c1ccc(/C=N/NC(=O)c2cc(-c3cccs3)nc3ccccc23)cc1	?	12µM*	?	18	-2%	0%
CCc1ccc(NC(=O)C(=O)NCCN2CCN(C(=O)c3ccc(OC)cc3)CC2)cc1	.	13µM*	?	-5	.	.
CCCS(=O)(=O)c1nc(S(=O)(=O)c2ccc(C)cc2)c(N2CCN(CCO)CC2)s1	-3%	-16%	14%	-14	-2%	1%
NC(=S)N/N=C/c1c(O)ccc2ccccc12	?	?	12µM*	25	?	2%
SMILES	MCF10A rereplic	TDP1 cell noCPT	TDP1 cell CPT	IL1B secr inh	SW480 rerep	Chronic BCR inh
O=C(COc1ccccc1Cl)Nc1ccc(NC(=O)c2ccco2)cc1	1%	4%	-4%	-59*	-3%	?
Cc1c(NC(=O)c2cc(Br)ccc2Cl)cccc1-n1cnnn1	8%	-6%	-8%	-28	-25%	?
CN(C)c1ccc(P(=O)(COc2ccc([N+](=O)[O-])cc2)c2ccc(N(C)C)cc2)cc1	?	21µM*	?	-11	-145%	?
Cn1nc(C(F)(F)F)c2cc(C(=O)Nc3ccc(Cl)cc3)sc21	7%	?	?	?	-4%	-2%
COc1ccc(NC(=O)CCCCC(=O)Nc2ccc(OC)cc2)cc1	?	16%	0%	-9	-1%	1%
CCOC(=O)c1c(O)c2cc(Cl)ccc2n(CC)c1=O	-2%	-23%	1%	.	?	-3%
COc1cccc2c1C(=O)c1c(O)c3c(c(O)c1C2=O)C[C@@](O)(C(=O)CO)C[C@@H]3O[C@H]1C[C@H](N)[C@@H](O)[C@H](C)O1	-26%	0.15µM*	0.16µM*	-27	-134%	.
COc1cc(-c2nnc(-c3cccnc3)o2)cc(OC)c1OC	-5%	-3%	?	-11	-13%	-2%
CCn1c(O)c(C2=c3ccccc3=NC2=O)c2cc(Br)ccc21	16µM*	12µM*	6.5µM*	-64*	?	6%
CSc1ccc(/C=C/c2ccnc3ccccc23)cc1	.	-5%	8%	.	.	.
C[C@]12CC[C@@H]3c4ccc(O)cc4[C@@H](O)C[C@H]3[C@@H]1CC[C@@H]2O	11%	.	.	.	-12%	-1%
COc1cccc(NC(=O)Nc2ccc3nc(C)c(C)nc3c2)c1	8%	?	?	-17	-8%[1.84 µM]	?
CC(C)Cc1ccc(C(C)C(=O)Nc2ncccn2)cc1 (centres undefined)	17%	?	-18%	-1	3%	-2%
